Out of some 37,000 compounds screened, about 2,800 (7.6%) were called active. Roughly 1% stayed inconclusive and do not appear here. Shown is part of a subset that was picked to be rich in actives. Unmarked numbers belong to inactive results. No stated cut-off is given here; in the data, active means inhibition above about 80%; inconclusive means no clear call, values can overlap the other calls; inactive means below that.
Assay: NOMO-1 AML cell viability reduction, primary screen, STK33 inhibitor project, CellTiter-Glo luminescence (AID 2330)
Conditions: NOMO-1 AML viability, 72 h, stronger effect = higher value, concentration not given here

Structure (SMILES)	inhibition
O=C(c1ccccc1)C12CN3CN(CN(C3)C1)C2	-14.9%
Cc1ncsc1CCCl	11.2%
CCCCn1c(C)c(C(C)=O)c2c(OCC(=O)O)c(Cl)c(Cl)c(Cl)c21	-7.33%
COc1ccc2[nH]cc(CCNCc3ccc(Br)cc3)c2c1	48.6%
COC1=CC23CCN(C)[C@H](Cc4cc(OC)c(OC)cc42)C3=CC1=O	24.6%
CC(C)c1ccc2c(c1O)CC[C@H]1C3=C(CC[C@]21C)C(=O)OC3	24.4%
CCCN(C/C=C/I)C1CCc2ccc(O)cc2C1 (stereo not given)	31.2%
COC1=C[C@@H]2[C@@H]3Cc4ccc(OC)c(O)c4[C@]2(CCN3C)CC1=O	-7.75%
CC(C)Nc1nc(Cl)nc(NC(C)C)n1	8.29%
COc1ccc(CNCc2nc3ccccc3c(=O)n2-c2ccc(F)cc2)cc1	23.8%
CCCCCCCCCCCCCC(=O)O[C@@H]1[C@@H](C)[C@@]2(O)[C@@H](C=C(CO)C[C@]3(O)C(=O)C(C)=C[C@@H]23)[C@@H]2C(C)(C)[C@]12OC(C)=O	98.2% (active)
COc1c(C(C)C)cc2c(c1O)[C@@]1(C(=O)O)CCCC(C)(C)C1CC2 (stereo not given in full)	16%
C[C@H]1O[C@@H](O[C@H]2CC[C@]3(CO)C4CC[C@]5(C)[C@@H](C6=CC(=O)OC6)CC[C@]5(O)[C@@H]4CC[C@H]3C2)[C@H](O)[C@H](O)[C@@H]1O[C@@H]1O[C@H](CO)[C@@H](O)[C@H](O)[C@H]1O (stereo not given in full)	119% (active)
O=C(Nc1ccc2c(C(F)(F)F)cc(=O)oc2c1)c1nc2ncccn2n1	7.98%
c1ccc2c(c1)[I+]c1ccccc1-2	141% (active)
C[C@H]1CCC/C=C/C2C[C@H](O)C[C@H]2[C@H](O)/C=C\C(=O)O1 (stereo not given in full)	122% (active)
COc1ccccc1N1C(=O)NC(=O)C(CCc2ccncc2)(Cc2cccc3ccccc23)C1=O (stereo not given)	32.3%
CCCCC/C=C\C/C=C\C/C=C\C/C=C\CCCCCC(=O)NCCO	10.8%
Cc1cc(OCc2cc(C(=O)O)oc2C)c2c3c(c(=O)oc2c1)CCCC3	0.325%
C=CC(C)(C)c1cc2cc3c(cc2oc1=O)O[C@H](C(C)(C)O)C3	45.2%

— PubChem BioAssay AID2330 (Broad Institute, 2010)
